uPA generation: inhibitors of cell surface uPA generation. cell surface uPA generation assay, qHTS. Potency, µM (titrated, usually from 38.3 µM), for inactives: top-dose activity change, negative = inhibition, most hits filed as inhibitors. 330,000 tested, 0.31% active; active = well fitted inhibition curve with a large enough effect; inconclusive = small, poorly fitted or top-dose-only effect; inactive = no such curve, though single readings can be large or run the other way; tested in mouse RAW 264.7 cells; note: potency is the fitted concentration of half-maximal effect; nearly all actives have a fitted effect of over 55% in size
TDP1 cell CPT: growth inhibition of DT40 Tdp1-/-;hTDP1 cells with camptothecin (screen for TDP1 inhibitors) | chicken DT40 Tdp1-/-;hTDP1 cells + 20 nM CPT, ATP luminescence, 48 h | Potency, µM (titrated, usually from 46.2 µM), for the others: top-dose activity change, negative = growth inhibition, usual class: inhibitors | 420,000 tested, 12% active; note: potency is the fitted concentration of half-maximal effect; nearly all actives have a fitted effect of over 55% in size
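Chicken DT40 Tdp1-/- cells stably complemented with human TDP1 were seeded at 400 cells/well in medium containing 20 nM camptothecin, exposed to pin-transferred compounds, and grown at 37 °C for at least 48 hr. Viability was read as ATP luminescence.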
TDP1 cell noCPT: qHTS for Inhibitors of human tyrosyl-DNA phosphodiesterase 1 (TDP1): qHTS in cells in absence of CPT; DT40 Tdp1-/- hTDP1 cells, no CPT, ATP luminescence, 48 h; 420,000 tested, 15% active; Potency, µM (highest dose often 46.2 µM), without a hit: at the highest dose activity change, negative = growth inhibition, usual class: inhibitors; note: potency is the fitted concentration of half-maximal effect; nearly all actives have a fitted effect of over 55% in size
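Readout: luminescence from CellTiter-Glo after 30 min in the dark at RT. Cells: DT40 Tdp1-/- with stable hTDP1, 400/well. Exposure: compounds alone, ≥48 hr, 37 °C.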
HT1080-NT tox: kills 2HG-producing HT-1080-NT fibrosarcoma cells; Potency, µM (doses to about 46.1 µM), for inactives: top-dose activity, negative = less viability, usual class: cytotoxic; HT-1080-NT fibrosarcoma viability, CellTiter-Glo ATP luminescence, 48 h; 360,000 tested, 1.6% active;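 note: NT is the 2HG producing partner of a matched IDH1 knockdown line; potency is the fitted concentration of half-maximal effect; 0% = DMSO-treated cells and -100% = media-only wells without cells; nearly all actives have a fitted effect of over 55% in size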
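Read-out is CellTiter-Glo luminescence after 10 minutes at room temperature, following 48 hours' compound treatment of HT-1080-NT cells (750 cells/well, RPMI, 5% FBS, 37 degrees C).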
HT1080 IDH1KD tx: toxicity to HT-1080 IDH1 knockdown cells (counter line); HT-1080 IDH1 knockdown viability, ATP luminescence, 48 h; Potency, µM (titrated, usually from 46.1 µM), without a hit: at the highest dose activity, negative = toxicity, usual class: cytotoxic; 360,000 tested, 2% active;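 note: potency is the fitted concentration of half-maximal effect; 0% = DMSO wells and -100% = cell-free medium wells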
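Cytotoxicity counter-line: IDH1KD HT-1080, 48 h, CellTiter-Glo. Curves classed by r2, magnitude and activity.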
IL1B secr inh: inhibitors of inflammasome signaling (IL-1 beta secretion). THP-1 LPS/ATP IL-1B secretion, AlphaLISA, 16 h; hits give low values. activity change, % at 57.5 µM. 360,000 tested, 4.7% active. AID 743279; in the data active = activity change below about -50%; inconclusive = mostly about -30% to -49%
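Secreted IL-1B measured by AlphaLISA bead assay after 16 h compound exposure of THP-1 cells; compounds (final up to 57.5 uM) added 1 h before LPS (250 ng/mL) and ATP (1.25 mM) stimulation; lower signal means less secretion.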
Active calls of the source: *; ? = inconclusive; / = no result given. This is a sample that favours compounds with a hit; in the whole collection about 19% have one here. Unless noted, calls come from the whole dose curve; as a rule, active = well fitted curve in the direction sought with a large enough effect; inconclusive = small, poorly fitted or top-dose-only effect, or another doubt; inactive = no such curve, though single readings can be large; an effect the other way counts as inactive or inconclusive. Unless noted, % is set by controls: 0 for no effect and ±100 for the full control effect.

SMILES	uPA generation	TDP1 cell CPT	TDP1 cell noCPT	HT1080-NT tox	HT1080 IDH1KD tx	IL1B secr inh
COc1ccc(-n2c(Cc3cccn3C)nnc2SCC(=O)Nc2ccc(C)cc2)cc1	2.2%	-2.4%	13.7%	-4.2%	-3.1%	-28.6
CC(=O)C1=CCC(c2ccc(C)o2)N(S(=O)(=O)c2ccc(C)cc2)C1 (stereo not given)	/	16.4µM*	18.4µM*	-0.9%	-18.0%	0.0
N[C@@H](Cc1cc(I)c(Oc2ccc(O)cc2)c(I)c1)C(=O)O	/	0.8%	?	/	/	/
O=C(CSc1nnc(-c2ccccc2F)n1C1CCCCC1)N1CCCC1	2.5%	-24.0%	-23.4%	6.2%	14.6%	18.7
O=c1c(S(=O)(=O)c2ccccc2)cn(Cc2ccccc2)c2cc(N3CCOCC3)c(F)cc12	/	20.6µM*	?	/	/	/
CCSc1nnc(NC(=O)CCNC(=O)c2ccccc2Cl)s1	2.1%	-5.6%	-13.6%	-8.8%	-10.7%	-1.2
Cc1cccc(NC(=S)N/N=C/c2cccc(O)c2)c1C	?	2.59µM*	2.59µM*	?	?	7.4
COc1ccc(NC(=O)CCn2nc(-c3ccc(Cl)cc3)c3ccccc3c2=O)cc1	/	-13.4%	-7.9%	/	/	/
CCCCCCCCCCCCCCCC(C)C1=NCCN1 (stereo not given)	/	?	0.9%	/	/	/
Cc1cc(N2CCOCC2)nc(SCC(=O)c2ccc(Cl)cc2)n1	4.5%	16.4µM*	?	7.9%	3.1%	-16.0
COc1ccccc1NC1=C(Cl)C(=O)OC1OC(=O)c1ccco1 (stereo not given)	-2.8%	23.1µM*	20.6µM*	20.6µM*	?	-24.9
Cc1ccc(C)c(CC(=O)N2CCCC(c3cc(C(=O)NCc4ccccc4)no3)C2)c1 (stereo not given)	/	?	?	2.2%	0.2%	-15.9
COc1cccc(-c2nc3n(n2)C(c2cccs2)C(C(=O)Nc2cccnc2)=C(C)N3)c1 (stereo not given)	-19.3%	14.6µM*	?	3.8%	1.2%	15.0
COc1ccc(-c2cn3c(C)c(C(=O)Nc4ccncc4)sc3n2)cc1	-21.5%	3.66µM*	5.8µM*	?	-27.4%	50.2
Cc1cc(=O)oc2cc(OCC(=O)OCC(=O)N3CCC(C)CC3)ccc12	2.8%	-3.7%	-12.8%	-9.3%	1.8%	-60.0*
COc1cc(NC(=S)N2CCN(S(=O)(=O)c3ccccc3)CC2)cc(OC)c1	-4.3%	-13.3%	-4.3%	0.7%	-5.7%	-15.0
CCC(=O)N1CCc2cc(Br)cc(S(=O)(=O)N3CCN(c4cccc(Cl)c4)CC3)c21	/	1.7%	-14.4%	/	/	/
O=C(NC(=S)N(Cc1ccccc1)Cc1ccccc1)C1CCCCC1	-0.1%	?	23.1µM*	-6.1%	0.9%	-6.6
Cc1ccc2oc(=O)c3cnn(CC(=O)Nc4ccc(Br)cc4C)c3c2c1	/	3.8%	-12.0%	/	/	/
COc1cccc(N2CCN(C(=O)c3ccc4c(Cl)c5c(nc4c3)CCCC5)CC2)c1	/	20.6µM*	20.6µM*	/	/	/
c1ccc(COc2ccc(-c3cc4nc(NCCN5CCOCC5)ccn4n3)cc2)cc1	/	?	20.6µM*	?	18.4µM*	-29.4
COC(=O)C1C(=O)N(S(=O)(=O)c2ccc([N+](=O)[O-])cc2)c2ccccc21 (stereo not given)	/	9.6%	4.6%	-4.2%	-0.5%	-12.6
N#CC1=C(SCC(N)=O)NC2=C(C(=O)c3ccccc32)C1c1ccc(Cl)cc1 (stereo not given)	-1.9%	29.1µM*	16.4µM*	-0.6%	5.4%	-51.7*
O=C1c2ccccc2C(=O)c2c(Nc3ccc(CCO)cc3)ccc(O)c21	-6.5%	?	16.4µM*	-20.7%	-20.4%	?
O=C1/C(=C/c2ccccc2)NC(=S)N1C(c1ccccc1)c1ccccc1	-10.4%	4.61µM*	5.8µM*	?	9.2µM*	18.9
SMILES	uPA generation	TDP1 cell CPT	TDP1 cell noCPT	HT1080-NT tox	HT1080 IDH1KD tx	IL1B secr inh
COc1ccc(C(=O)/C=C/Nc2ccc([N+](=O)[O-])cc2C)c(OC)c1	/	-24.4%	?	14.7%	11.3%	-2.8
Cc1ccc(C)c(N2CCN(C(=O)C3CCCN(Cc4nc(-c5cccc(Cl)c5)oc4C)C3)CC2)c1 (stereo not given)	/	?	-7.1%	/	/	/
Cc1cc(C)c(NC(=O)CSc2nc(=O)n(Cc3cccnc3)c3c2CCC3)c(C)c1	/	-3.5%	1.5%	/	/	/
COCCCn1c(SCC(=O)NC(C)C)nnc1-c1ccccc1	2.5%	?	23.1µM*	1.1%	-3.0%	-5.7
CCc1cc2cc(C)cc(C)c2[nH]c1=S	0.8%	?	-18.2%	12.7%	1.7%	-12.1
Brc1ccc2oc3c(N4CCOCC4)ncnc3c2c1	-1.8%	?	11.6µM*	10.2%	11.9%	0.0
COCCn1c(CN2CCN(c3cccc(Cl)c3)CC2)nc2c1c(=O)n(C)c(=O)n2C	?	8.2µM*	13µM*	-3.9%	-5.1%	47.8
COCCNc1nc(NCc2ccc(NC(C)=O)cc2)c2sc(-c3ccccc3)cc2n1	/	3.26µM*	4.11µM*	9.2µM*	?	0.0
CC(=O)N1c2ccc(S(=O)(=O)NCC3CCC(C(=O)NC4CCCCC4)CC3)cc2CC1C (stereo not given)	-1.4%	-18.7%	2.91µM*	?	-24.3%	-8.3
O=C(NCCCn1ccnc1)c1ccc(-c2cccc(C(F)(F)F)c2)o1	-17.4%	?	?	-5.3%	-20.3%	-13.7
